Screening data deposited in PubChem BioAssay by National Center for Advancing Translational Sciences (NCATS).
Only a selection was taken, and hits are over-represented in it overall.
KDM5B inh = Primary screen for KDM5B Histone Demethylases FDH-coupled qHTS | KDM5B demethylase, FDH-coupled NADH fluorescence (FDH is formaldehyde dehydrogenase) | Potency, µM (highest dose often 57.7 µM), actives largely listed as inhibitors | 220,000 compounds, 2.6% hits | Lysine-specific demethylase 5B (Homo sapiens), Q9UGL1 | AID 1347165, 2019; active = well fitted inhibition curve with a large enough effect; note: 0% is about no effect; nearly all actives have a fitted effect of over 70% in size
Target sequence (Q9UGL1 whole entry, looked up): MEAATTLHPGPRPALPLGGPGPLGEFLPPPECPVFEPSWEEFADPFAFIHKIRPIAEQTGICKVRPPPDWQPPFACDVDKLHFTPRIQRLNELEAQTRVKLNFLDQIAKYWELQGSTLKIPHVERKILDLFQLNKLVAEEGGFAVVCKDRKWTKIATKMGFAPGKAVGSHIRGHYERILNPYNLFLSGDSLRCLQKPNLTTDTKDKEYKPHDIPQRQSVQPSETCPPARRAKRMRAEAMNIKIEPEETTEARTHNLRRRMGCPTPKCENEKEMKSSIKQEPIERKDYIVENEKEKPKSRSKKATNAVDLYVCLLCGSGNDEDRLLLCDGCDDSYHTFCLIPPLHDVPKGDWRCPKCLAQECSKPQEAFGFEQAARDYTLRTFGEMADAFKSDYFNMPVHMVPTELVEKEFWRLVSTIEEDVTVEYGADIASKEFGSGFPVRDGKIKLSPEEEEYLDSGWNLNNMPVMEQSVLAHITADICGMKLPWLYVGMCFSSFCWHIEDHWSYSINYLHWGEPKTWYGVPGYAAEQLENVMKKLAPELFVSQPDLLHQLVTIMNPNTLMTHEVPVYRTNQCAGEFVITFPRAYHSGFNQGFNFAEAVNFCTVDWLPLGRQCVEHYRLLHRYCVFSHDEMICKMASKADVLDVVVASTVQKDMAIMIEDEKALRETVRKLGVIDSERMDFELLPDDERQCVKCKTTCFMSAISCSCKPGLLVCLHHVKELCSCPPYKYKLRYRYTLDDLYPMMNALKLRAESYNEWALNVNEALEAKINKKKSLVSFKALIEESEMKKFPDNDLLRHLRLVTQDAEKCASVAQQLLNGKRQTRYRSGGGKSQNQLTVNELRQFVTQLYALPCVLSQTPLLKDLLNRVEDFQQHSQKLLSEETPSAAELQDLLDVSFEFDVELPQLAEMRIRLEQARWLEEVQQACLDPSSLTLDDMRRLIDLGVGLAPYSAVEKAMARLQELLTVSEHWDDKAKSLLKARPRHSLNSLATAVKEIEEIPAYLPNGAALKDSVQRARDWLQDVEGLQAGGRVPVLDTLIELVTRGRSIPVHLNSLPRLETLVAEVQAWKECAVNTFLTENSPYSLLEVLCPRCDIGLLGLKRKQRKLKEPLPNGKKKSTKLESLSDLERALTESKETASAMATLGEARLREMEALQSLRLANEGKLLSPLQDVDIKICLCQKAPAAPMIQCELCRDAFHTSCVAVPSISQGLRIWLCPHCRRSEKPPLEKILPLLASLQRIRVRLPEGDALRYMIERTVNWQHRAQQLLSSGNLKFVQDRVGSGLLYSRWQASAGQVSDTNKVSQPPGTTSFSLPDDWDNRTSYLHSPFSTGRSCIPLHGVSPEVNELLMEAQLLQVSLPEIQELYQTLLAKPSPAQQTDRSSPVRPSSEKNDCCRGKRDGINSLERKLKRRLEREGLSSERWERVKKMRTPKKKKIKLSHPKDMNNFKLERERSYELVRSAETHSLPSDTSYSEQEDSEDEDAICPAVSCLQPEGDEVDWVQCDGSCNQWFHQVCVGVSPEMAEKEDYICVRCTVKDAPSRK
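Inhibition is measured as reduced NADH fluorescence generation from FDH coupling to formaldehyde release. Truncated KDM5BΔAP at 200 nM final acts on H3K4me3 peptide (12.5 µM in substrate mix) in pH 7.5 HEPES buffer with Tween-20, 30 min, room temperature.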
An asterisk follows results filed as active; i = inactive. Potency is the fitted concentration of half-maximal effect.

SMILES | KDM5B inh
CC(C)c1nc(-c2ccc(OC3CCN(C(=O)c4cc(F)ccc4F)C3)cc2)no1 (configuration not stated) | i
S=C(NCCSc1ccc(Cl)cc1)NC1CCCC1 | i
COc1ccc(-c2cc3nc4c(c(=O)n3[nH]2)CN(C(=O)CCCc2nc3ccccc3s2)CC4)cc1 | 32µM*
CSCC(=O)NCCc1ccccn1 | i
COc1ccc(Cl)cc1-c1ccc2c(c1)C(=O)N1CCN(C(=O)CO)C[C@@H]1C(=O)N2 | 35µM*
Cc1ccc2sc(N(Cc3cccnc3)C(=O)c3ccc(C#N)cc3)nc2c1C | i
COCCNC(=O)c1cc(-c2ccccc2Cl)nc2ccccc12 | i
CN(C)CCNC(=O)c1nc2nc(-c3ccccc3)c(-c3ccccc3F)cc2n1C | i
Cc1cc(Br)cc2c(C(=O)NCC3CCCO3)cc(-c3ccccc3)nc12 (configuration not stated) | i
O=C(NCc1ccccc1OC(F)(F)F)c1ccccc1C(F)(F)F | i
COc1ccccc1CC(=O)N1CCCc2ncc(C(=O)Nc3cccnc3)cc21 | i
CC(C)(C)NS(=O)(=O)c1ccccc1-c1nc(N)nc2c1CCC2 | 22µM*
O=C(CCc1ncc(-c2ccc(F)cc2F)o1)Nc1ccccc1Cl | i
CC(=O)Oc1ccc2c(C)c(CC(=O)Nc3ncc(C)s3)c(=O)oc2c1 | i
O=C(Cn1nnc(-c2cccc(C(F)(F)F)c2)n1)NCc1ccc(F)cc1 | i
Cc1ccc(-c2nc(CNC(=O)c3ccccc3)c(C)o2)cc1 | i
O=S(=O)(NCc1ccc(N2CCOCC2)nc1)c1ccc(F)cc1 | i
CN(C)C[C@@H]1CN(Cc2cccnc2)C[C@H]1NC(=O)c1cc2ccccc2[nH]1 | 28µM*
CCNC(=O)c1cccnc1OC1CCN(C(=O)CC)C1 (configuration not stated) | i
COc1ccc(Nc2nc(N3CCN(Cc4ccccc4)CC3)nc3nccnc23)cc1 | i
Cc1cc(Cl)ccc1-c1ccc(C=O)cc1 | 79µM*
CN(CC1CCOCC1)S(=O)(=O)c1ccccc1Br | i
COc1ccccc1OCc1cc(C(=O)NCc2ccc3c(c2)OCO3)n[nH]1 | i
Cc1ccc(-c2nc(CSc3nnnn3CC(C)C)co2)c(C)c1 | i
Cn1c(-c2ccccc2)csc1=N | i
SMILES | KDM5B inh
CCCN(Cc1ccccc1)C(=O)c1cc2ccccc2oc1=O | i
COc1cccc(-c2ccnc3nc(CCc4ccccc4)nn23)c1 | 20µM*
O=C(COC(=O)c1cccs1)c1ccc2c(c1)-c1ccccc1C2 | i
O=C(NCC(F)(F)F)c1coc2ccccc2c1=O | i
CCc1ocnc1C(=O)N1CCC(c2nnc(Cn3cncn3)n2C)CC1 | i
CS(=O)Cc1cccc(C(=O)NCC(C)(C)c2ccccc2)c1 (configuration not stated) | i
O=c1c2nc(-c3ccc(O)c(F)c3)ccc2ncn1-c1ccc(F)cc1F | i
COCCNC(=O)C1(C)CN(C)Cc2ccc(Nc3ccccc3)nc21 (configuration not stated) | i
CCN(C)C(=O)CCc1c(C)nn(-c2cccc(C)c2)c1Oc1ccc(F)cc1F | 32µM*
Cc1csc(NC(=O)c2csc3ccccc23)n1 | i
COc1ccc(NC(=O)Cn2c(C(=O)c3ccc(Cl)cc3)nc3ccccc32)c(OC)c1 | i
CCn1cc(-c2cc3c(cn2)CN(Cc2cccnc2)CCN3)cn1 | 32µM*
O=c1[nH]c(N2CCOCC2)nc2c1CCN(Cc1ccccc1F)CC2 | i
N#C/C(=C/c1cccc(F)c1)c1ccc(Cl)cc1Cl | i
CCOc1ccccc1NC(=O)C1CCN(c2nc3ccccc3o2)CC1 | i
CC(C)=CC1C(C(=O)Nc2ccccc2OC(F)(F)F)C1(C)C (configuration not stated) | i
N#Cc1cccnc1N1CCC(NC(=O)c2ccc3cccc(F)c3n2)CC1 | 28µM*
Cc1cccc(NC(=O)NCc2nc(-c3ccccc3)oc2C)c1C | i
COCCNC(=O)CCCN1C(=O)COc2ccc(C(=O)COc3ccc(Cl)c(C)c3)cc21 | i
FC(F)(F)c1ccc(N2C3CCC2CN(Cc2ccc(-c4cccs4)cc2)C3)cc1 | 28µM*
COCCCNCCSc1ccc(Cl)cc1 | i
COC(=O)c1cc2oc(C)cc2n1Cc1ccccc1 | i
Cc1nccn1CCN(C)c1ccc(-c2nc(COc3ccccc3)no2)cn1 | 22µM*
Cn1nccc1C(=O)N1CCOc2ccc(CN3CCc4ccccc4C3)cc2C1 | i
CCCCCc1ccc(-c2ccc(C3CCC(CCC)CC3)cc2)nc1 (configuration not stated) | i
SMILES | KDM5B inh
O=C1CSc2ccc(C(=O)OCc3cc(-c4ccccc4)on3)cc2N1 | i
N#Cc1cccc(OCc2nc3c(n2Cc2ccccc2)C(=O)N(Cc2ccccc2F)CCN3)c1 | i
CCc1noc(-c2ccn3c(CNC(=O)c4ccccc4Cl)nnc3c2)n1 | i
COc1nccnc1NC1CCN(C(=O)c2cccs2)CC1 | 25µM*
Cn1ccc2c(C(=O)NCCc3cnc[nH]3)nc(-c3ccccc3)cc21 | i
COc1cccc(-c2ccc(CN3CCN(c4ccc(Cl)nn4)C(=O)C3)cc2)c1 | i
CC(C)N(Cc1ccccc1)Cc1nnc2cc(-c3nc(-c4ccccc4)no3)ccn12 | 28µM*
Cc1ccc(SCCC(=O)OCC(=O)c2cc(Cl)ccc2Cl)cc1 | i
CN(C)C[C@@H]1CN(Cc2ccccc2)C[C@H]1NC(=O)c1cccn1C | i
COC(=O)CNC(=O)C(C)(C)c1cccc(C(F)(F)F)c1 | i
Cn1cnc2cc(C(=O)N[C@@H]3COCC[C@@H]3OCc3cscn3)ccc21 | i
CCN1CCC(NC(=O)CC23CC4CC(CC(C4)C2)C3)CC1 | i
CCNc1c(NC(=O)NCc2cccc(OC)c2)c(=O)oc2ccccc12 | i
Cc1nc(-c2ccc(F)cc2)n(Cc2cccc(F)c2)c(=O)c1CCO | i
CCc1nc2c(c(-c3ccc(OC)cc3)n1)CCN([S+](=O)([O-])c1cccc(OC)c1)CC2 | i
CCOC(=O)c1cnc2ccc(Cl)cc2c1Nc1cc(OC)ccc1OC | i
N#Cc1cccc(C(=O)OC(c2ccccc2)c2ccccn2)c1 (configuration not stated) | i
O=C(Nc1ccc2oc(-c3cccc(Cl)c3)nc2c1)c1ccccc1 | i
O=C(NCc1ccccc1)C1CCN(c2cc(C(F)(F)F)ncn2)CC1 | i
Cc1nc(C)c(C(=O)N2CC(Oc3cccc(-c4nc(-c5ccccc5)no4)c3)C2)s1 | i
